Measured values published in PubChem BioAssay AID624297 (National Center for Advancing Translational Sciences (NCATS), 2012).
In all, about 340,000 compounds went through this assay and about 6,200 (1.8%) were called active. Entries that show only a call come without a potency. About 10% were inconclusive and are not listed. Many of the other results were omitted from the sample, so actives are more common in it than they were. A number with no mark means an inactive call. The call rests on the fitted dose curve; in most records, active means well fitted activation curve with a large enough effect; inconclusive means small, poorly fitted or top-dose-only effect; inactive means no such curve, though single readings can be large or run the other way.

Assay: A quantitative high throughput screen for small molecules that induce DNA re-replication in SW480 colon adenocarcinoma cells. Further: nearly all actives have a fitted effect of over 55% in size.
Details: Hoechst DNA content imaging, 48 h; series mostly up to 46.1 µM
Procedure, shortened: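 Hoechst fluorescence of nuclei (405 nm excitation, 500-530 nm emission) measured by plate-scanning imager after 48 hr compound exposure at 37 C; re-replication scored as increased number of nuclei with elevated intensity.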
Potency means the concentration at half of the fitted maximal effect.

| Structure (SMILES) | Potency | re-replication activation |
| --- | --- | --- |
| COc1cccc(NC(=O)COC(=O)c2ccc3ccccc3n2)c1 | inactive |  |
| COc1ccc(N2CCN(C(CNS(=O)(=O)c3ccc(C)cc3)c3ccccc3)CC2)cc1 (centres undefined) | inactive |  |
| O=C(N/N=C/c1cc2c(cc1Br)OCO2)C1COc2ccccc2O1 (centres undefined) | inactive |  |
| Cc1c(C(=O)N2CCCc3ccccc32)oc2ccccc12 | inactive |  |
| COc1cccc(NC(=O)c2ccc(Cn3cc([N+](=O)[O-])cn3)o2)c1 | inactive |  |
| NN=C(NN=Cc1ccccc1)c1ccccc1 | inactive |  |
| COc1ccc(/C=N/NC(=O)C(C)N(c2ccc(OC)cc2)S(C)(=O)=O)cc1 (centres undefined) | 18.4 µM (active) |  |
| Nn1c(SCC(=O)Nc2ccc3c(c2)CCC3)nnc1C1CC1 | inactive |  |
| CCCCCCCCCCOC(=O)Cn1c(COc2cccc(OC)c2)[n+](C)c2ccccc21 | inactive |  |
| COc1ccc(CCNC(=O)COC(=O)Cc2ccccc2F)cc1 | inactive |  |
| CC(=O)c1ccc(NC(=O)C(C)OC(=O)c2ccc(NS(=O)(=O)c3ccc4[nH]c(=O)[nH]c4c3)cc2)cc1 (centres undefined) | inactive |  |
| O=C(Cc1ccc(Cl)c(Cl)c1)Nc1ccc(SC(F)F)cc1 | inactive |  |
| COc1ccc(CC(=O)N/N=C/c2cc([N+](=O)[O-])cc(Br)c2O)cc1 | inactive |  |
| O=C1COc2ccc(C(=O)CSc3ccc(Br)cc3)cc2N1 | inactive |  |
| COc1cc(/C=N\NC(=O)c2nonc2N)c(OC)cc1Br | 0.291 µM (active) |  |
| N#Cc1cc([N+](=O)[O-])ccc1NC(=O)COC(=O)c1cnccn1 | inactive |  |
| Cc1cccc(C)c1NC(=O)C(c1ccccc1)N1CC(=O)Nc2ccccc21 (centres undefined) | inactive |  |
| CC1(C)Cc2c(C#N)c(SCc3nc4ccccc4[nH]3)nc(N3CCOCC3)c2CO1 | 12.6 µM (active) |  |
| COCC(=O)N(C)[C@H]1C[C@H]2c3cc(Oc4ccccc4C)ccc3CCN2C(=O)[C@H]1[C@H](C)O | inactive |  |
| COc1ccc(CNC(=O)COC(=O)C2=Cc3ccccc3OC2)cc1 | inactive |  |
| NS(=O)(=O)c1ccc(CCNC(=O)c2ccc(Cl)c(S(=O)(=O)N3CCCCCC3)c2)cc1 | inactive |  |
| O=C(CNC(=O)c1cccnc1)N/N=C/c1cccnc1 | inactive |  |
| O=C(NCCC1CCCCN1S(=O)(=O)c1ccccc1)C(=O)NCC1CCCO1 (centres undefined) | inactive |  |
| Cc1ccc2nc3c(cc(C(=O)NCCc4ccccc4)c(=N)n3CC3CCCO3)c(=O)n2c1 (centres undefined) | 11.6 µM (active) |  |
| COc1ccc(C(=O)NCC(=O)N/N=C/c2cccnc2)cc1 | inactive |  |

| Structure (SMILES) | Potency | re-replication activation |
| --- | --- | --- |
| O=C(COC(=O)COc1cc(Cl)c(Cl)cc1Cl)NC1CC1 | inactive |  |
| O=[N+]([O-])c1ccc(COc2ccccc2CN2CCOCC2)cc1 |  | -7.64% [at 9.22 µM] |
| CC1(C(=O)N/N=C/c2cc3c(cc2Br)OCO3)CC1(Br)Br (centres undefined) | inactive |  |
| N#Cc1c(-c2ccc(F)cc2)cc(C2CC2)nc1SCC(=O)c1cccs1 | 11.6 µM (active) |  |
| COc1ccc(S(=O)(=O)N2CCC(C(=O)NCc3ccco3)CC2)cc1C | inactive |  |
| CN1CCN(C(=O)c2ccc(-c3ccc(Br)cc3)o2)CC1 | inactive |  |
| CNC(=S)NNC(=O)c1oc2nc(-c3ccccc3)cc(-c3ccco3)c2c1N | 14.6 µM (active) |  |
| O=C(CC1SCCNC1=O)Nc1ccc(Cl)c(Cl)c1 (centres undefined) | inactive |  |
| O=C(N/N=C/c1cccc(O)c1)c1cc2c(ccc3ccccc32)o1 | inactive |  |
| N#CCc1c[nH]c2ccc([N+](=O)[O-])cc12 | inactive |  |
| O=C(O)c1ccc(NC(=O)C2CCCCC2)cc1 | inactive |  |
| Cc1ccc(NC(=O)c2cc3ccccc3o2)cc1 | inactive |  |
| CN(C)S(=O)(=O)c1cccc(NC(=S)NCc2ccc3c(c2)OCO3)c1 | inactive |  |
| CC[C@]12c3[nH]c4cc(CCC(=O)N(C)C)ccc4c3CCN1C(=O)[C@@H](CC(=O)NCC13CC4CC(CC(C4)C1)C3)C[C@@H]2C(=O)N1CCN(C(=O)C2CC2)CC1 |  | -2.17% [at 9.22 µM] |
| NC(CSC1(c2ccccc2)c2ccccc2-c2ccccc21)C(=O)O (centres undefined) | inactive |  |
| CCc1nc(C)cn1S(=O)(=O)c1cc([N+](=O)[O-])ccc1Cl | 4.11 µM (active) |  |
| CCOc1ccc(-n2c(O)c(/C=N/c3ccnn3Cc3ccncc3)c3ccccc3c2=O)cc1 | 20.6 µM (active) |  |
| CCCCN(C)C(=O)C1CCN(Cc2ccccn2)CC1 |  | -0.529% [at 9.22 µM] |
| C/C(=N\Nc1ccccc1)c1cccs1 | inactive |  |
| Cc1cccc(NC(=O)c2cc([N+](=O)[O-])ccc2N2CCN(C)CC2)c1 | inactive |  |
| CCn1cc(CN2CCC(C(=O)Nc3cccc(-c4cccc(Cl)c4)c3)CC2)cn1 | 18.4 µM (active) |  |
| COc1cccc(N2CCN(CC(=O)Nc3ccnn3C3CCCC3)CC2)c1 | inactive |  |
| C=CC[C@@H](CC(=O)N[C@@H](CO)Cc1ccccc1)C(=O)NCCOC(=O)[C@@H](CC=C)CC(=O)OC(C)(C)C | inactive |  |
| CNc1nc(-c2ccccc2)cc(-c2ccccc2)n1 | inactive |  |
